Test results taken from PubChem BioAssay (NCATS).
Values joined by “and” are separate entries in the source; they are usually repeats but may differ in a detail not shown here. Equal values may be shown once.

assay: Cell Proliferation Assay against the TMD8 Cell Line (AID 651645); settings: TMD8 DLBCL cell line proliferation/viability; at 46.1 µM (top of the series);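 note: cells exposed to compound for 48 h before reading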
Description: One class of targeted therapeutics showing early clinical success in killing of ABC DLBCL lines are small molecule inhibitors of the Bruton tyrosine kinase (BTK) 11.
Prior to any combination assays, using an NCATS developed oncology compound library called the Mechanism of Interrogation Plate (MIPE), two well studied ABC DLBCL lines (TMD8 and HBL1) were screened using a cell viability assay (CellTiterGlo) and a 12-point titration series for each single agent. These initial experiments offered insight into the concentration range that offered the best coverage of activity and non-activity to assure relevant data is generated. In addition to the viability signature associated with this library, we examined the apoptotic response of each agent versus the TMD8 line as judged by caspase 3/7 activation. Activity was assayed at both 8 and 16 hour time-points to gain an appreciation of which agents induced an apoptotic response in a reasonable timeframe from a therapeutic exposure perspective. MIPE was also assayed for single agent viability in a human mesenchymal stem cell (hMSC) line as a surrogate of each library member's potential therapeutic index.
A total of 500 log growing TMD8 cells are seeded per well in 5 uL of a RPMI with glutamine (or Glutamax), without phenol red plus 5% FBS and 1X Pen/Strep into 1536 -solid white high base tissue culture treated Greiner One Bio Plates (789173-F) using a multidrop combi dispenser and a small sterile cassette. Compounds and controls totaling 23nL per well (negative control DMSO and positive control 9.2 uM Bortezomib-final) are immediately added to the plates using a 1536 head pin tool from Kalypsys. The plates are then covered with stainless steel gasket lids from Kalypsys and incubated for 48 hours at 37C under 95% relative humidity with 5% CO2. After 48 hours, the plates are removed and allowed to reach room temperature before 3 uL of Cell Titer Glo reagent (Promega) is added using an Aurora Flying Reagent Dispenser Bioraptor. The plates are then spun at 1000 rpms to remove bubbles and incubated for 15 minutes at room temperature before read on a ViewLux using a luminescent filter with a 10 second exposure. The relative luciferase units are used to calculated percent activity using DMSO as 100% and Bortezomib as 0%.

SMILES | viability (% of control)
CNC(=O)c1cc(Oc2ccc(NC(=O)Nc3cc(C(C)(C)C)nn3-c3ccc4ncccc4c3)c(F)c2)ccn1 | 2.72%
O=C(Nc1cc(C(F)(F)F)cc(C(F)(F)F)c1)c1cc(Cl)ccc1O | 1.86%
O=C(C=Cc1cccnc1)NCCCCC1CCN(C(=O)c2ccccc2)CC1 | 7.31%
CC(=O)c1c(C)c2cnc(Nc3ccc(N4CCNCC4)cn3)nc2n(C2CCCC2)c1=O | 0.508%
COC(=O)c1ccc2c(C(=Nc3ccc(N(C)C(=O)CN4CCN(C)CC4)cc3)c3ccccc3)c(O)[nH]c2c1 | 1.41%
C1Cc2[nH]nc(-c3nn[nH]n3)c2C1 | 103%
CC[C@@H]1C(=O)N(C)c2cnc(Nc3ccc(C(=O)NC4CCC(N5CCN(CC6CC6)CC5)CC4)cc3OC)nc2N1C(C)C (stereo not given in full) | 3.58%
CC(=O)Nc1sc2c(c1-c1nc3ccccc3s1)CNC2 | 4.93%
O=C(C=Cc1c(C(=O)O)[nH]c2cc(Cl)cc(Cl)c12)Nc1ccccc1 | 103%
O=C(NCCCNc1nc(Nc2cccc(NC(=O)N3CCCC3)c2)ncc1I)c1cccs1 | 1.52% and 1.4%
Cc1cc(Nc2cc(N3CCN(C)CC3)nc(C=Cc3ccccc3)n2)n[nH]1 | 9.16%
CC1(O)CC(c2nc(-c3ccc4ccc(-c5ccccc5)nc4c3)c3c(N)nccn23)C1 (stereo not given) | 2.23%
Cc1[nH]c2ccccc2c1CCNCc1ccc(C=CC(=O)NO)cc1 | 1.52%
CC(C)=CCCC(C)=CCCC(C)=CCSc1ccccc1C(=O)O | 100%
CC(C)C[C@H](NC(=O)CNC(=O)c1cc(Cl)ccc1Cl)B(O)O | 4.52%
CN1CCC(CNc2ccc3ncc(-c4cccc(OC(F)(F)F)c4)n3n2)CC1 | 4.73%
Nc1nc(Nc2ccc(S(N)(=O)=O)cc2)nn1C(=O)c1c(F)cccc1F | 6.19%
COc1ccc(CC2SC(=O)NC2=O)cc1C(=O)NCc1ccc(C(F)(F)F)cc1 (stereo not given) | 71.9%
COc1cc2c(Oc3ccc4[nH]c(C)cc4c3F)ncnc2cc1OCCCN1CCCC1 | 1.51%
Cc1cn2c(-c3cn[nH]c3)cnc2c(Nc2ccc(C(=O)N3CCNCC3)cc2F)n1 | 35.7%

SMILES | viability (% of control)
CC1=C(CO)C(=O)O[C@@H]([C@@H](C)[C@H]2CC[C@H]3[C@@H]4C[C@H]5O[C@]56[C@@H](O)C=CC(=O)[C@]6(C)[C@@H]4CC[C@]23C)C1 | 0.616%
C[C@@H](Oc1cc(-c2cnn(C3CCNCC3)c2)cnc1N)c1c(Cl)ccc(F)c1Cl | 2.18%
Nc1ccccc1NC(=O)c1ccc(CNC(=O)OCc2cccnc2)cc1 | 4.84%
CCCCCN(CCC12CC3CC(CC(C3)C1)C2)C(=O)NCCCc1ccncc1 | 1.96%
NC(=O)c1c(OCc2c(F)cc(Br)cc2F)nsc1NC(=O)NCCCCN1CCCC1 | 8.16%
CCC[C@H](NC(=O)C(C#N)=Cc1cccc(Br)n1)c1ccccc1 | 3.01%
CC=C1NC(=O)[C@H]2CSSCCC=C[C@H](CC(=O)N[C@H](C(C)C)C(=O)N2)OC(=O)[C@H](C(C)C)NC1=O | 4.33%
C=CC(=O)Nc1cc2c(Nc3ccc(F)c(Cl)c3)ncnc2cc1OCCCN1CCOCC1 | 0.581%
CN(c1ncccc1CNc1nc(Nc2ccc3c(c2)CC(=O)N3)ncc1C(F)(F)F)S(C)(=O)=O | -0.0421%
COc1cc(=C2C=c3ccccc3=N2)[nH]c1=Cc1[nH]c(C)cc1C | 6.25%
COc1cc(C(C)C)c2c(c1)S(=O)(=O)N(COc1cc(=O)n3cccc(OCCN4CCCCC4)c3n1)C2=O | 0.892%
O=C(O)c1ccc2c(c1)nc(Nc1cccc(Cl)c1)c1ccncc12 | 0.231%
O=C(O)c1ccc2cc(-c3ccc(O)c(C45CC6CC(CC(C6)C4)C5)c3)ccc2c1 | 2.27%
CCN(CC)CCCCNc1ncc2cc(-c3cc(OC)cc(OC)c3)c(NC(=O)NC(C)(C)C)nc2n1 | 3%
O=C(C=Cc1cccc(S(=O)(=O)Nc2ccccc2)c1)NO | 1.87%
Nc1ccccc1NC(=O)c1ccc(CNc2nccc(-c3cccnc3)n2)cc1 | 2.31%
COc1cc2ncn(-c3cc(OCc4ccccc4C(F)(F)F)c(C(N)=O)s3)c2cc1OC | 37.6%
CC(C)c1ccccc1Cc1cc(C(=O)Nc2ccc(S(=O)(=O)c3ccccc3C(C)(C)C)cc2)c(O)c(O)c1O | 9.33%
c1ccc2c(CCNc3ccc(Nc4ccncc4)cc3)c[nH]c2c1 | 3.66%
Cc1ccc(C(=O)Nc2cccc(C(F)(F)F)c2)cc1-c1ccc2nc(NCCN3CCOCC3)ncc2c1 | 0.164%
